This note sets out measurements from PubChem BioAssay (EPA / NIEHS).

Structures are written as SMILES. Records with an inconclusive call do not appear. Active and inactive are the calls of the source. The calls were made as follows: active = hit-call score of the fitted dose curve at least 0.9, where 1 is the maximum; inconclusive = response in the unintended direction; inactive = score below 0.9.

In this assay the target is Oxysterols receptor LXR-alpha (Homo sapiens) (UniProt Q13133). In words: ATG_LXRa_TRANS: Attagene TRANS-FACTORIAL HepG2 Assay for human Liver X Receptor alpha (LXRa) (AID 2282980). The note with it: HepG2 Attagene TRANS reporter, LXRa transactivation. The method, then: ATG_TRANS is a cell-based, multiplexed-readout assay that uses HepG2, a human liver cell line, with measurements taken at 24 hours after chemical dosing in a 24-well plate.ATG_LXRa_TRANS is one of 30 assay component(s) measured or calculated from the ATG_TRANS assay. It is designed to make measurements of mRNA induction, a form of inducible reporter, as detected with fluorescence intensity signals by Reverse transcription polymerase chain reaction (RT-PCR) and Capillary electrophoresis technology.Data from the assay component ATG_LXRa_TRANS was analyzed into 1 assay endpoint. This assay endpoint, ATG_LXRa_TRANS, was analyzed in the positive analysis fitting direction relative to DMSO as the negative control and baseline of activity. Using a type of inducible reporter, measures of mRNA for gain-of-signal activity can be used to understand the reporter gene at the transcription factor-level as they relate to the gene NR1H3. Furthermore, this assay endpoint can be referred to as a primary readout, because this assay has produced multiple assay endpoints where this one serves a reporter gene function. To generalize the intended target to other relatable targets, this assay endpoint is annotated to the nuclear receptor intended target family, where the subfamily is non-steroidal.
Chain of Oxysterols receptor LXR-alpha (Homo sapiens) (Q13133 whole entry, looked up): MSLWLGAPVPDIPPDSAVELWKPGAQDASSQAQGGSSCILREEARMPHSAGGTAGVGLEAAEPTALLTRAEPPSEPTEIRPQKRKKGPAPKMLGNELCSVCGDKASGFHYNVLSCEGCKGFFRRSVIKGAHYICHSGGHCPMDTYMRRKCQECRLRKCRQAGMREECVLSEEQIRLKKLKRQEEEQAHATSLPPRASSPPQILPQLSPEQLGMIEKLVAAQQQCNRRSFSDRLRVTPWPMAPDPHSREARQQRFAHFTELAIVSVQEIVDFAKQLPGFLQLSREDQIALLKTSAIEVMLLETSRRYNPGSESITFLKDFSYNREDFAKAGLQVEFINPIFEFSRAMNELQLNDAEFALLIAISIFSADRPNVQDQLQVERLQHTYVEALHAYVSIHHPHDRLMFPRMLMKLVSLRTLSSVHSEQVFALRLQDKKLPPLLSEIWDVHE
Human liver HepG2 cells are transiently transfected with multiple reporter transcription units (MRTUs) in 6-well plates using FuGene 6 reagent (Roche; 3 ml FuGene/1 mg DNA). The MRTU constructs are regulated by a cis-regulating element (promoter). […] A major difference between the CIS and TRANS system is that in CIS activities of endogenous TFs are measured, whereas the TRANS assay evaluates changes in activities of exogenous, chimeric NR-Gal4 proteins. […] At the end of 24 hour incubation, total RNA was isolated using TriZol reagent (Invitrogen). The isolated RNA is then reverse-transcribed using oligo(dT) primer and Mo-MLV reverse transcriptase (Invitrogen) with DNAse I (Ambion) treatment for 30 min. The one-tenth of the produced cDNA was amplified by PCR using Taq DNA polymerase (Invitrogen) and two reporter sequence-specific primers. The PCR products were fluorescently labeled by primer extension with 6-arboxyfluorescein (6-FAM) 5'-labeled reporter sequence-specific primer (2 min at 95 C, 20 s at 68 C and 10 min at 72 C) and these products were digested with 5U of HpaI (New England Biolabs) for 2h at 37 C. The fragments were purified using Qiaquick PCR columns (Qiagen), analyzed on an ABI 3130xL genetic analyzer (Applied Biosystems) with peak positions identified by using a set of X-rhodamine (ROX)-labeled MapMarker1000 molecular weight standards (BioVentures). The raw capillary electrophoresis data was processed using Attagraph software (Attagene).
As to `Oc1ccc2cc(SSc3ccc4cc(O)ccc4c3)ccc2c1`, the compound was called inactive. `C[C@H]1O[C@@H](O[C@H]2[C@@H](O)C[C@H](O[C@H]3[C@@H](O)C[C@H](O[C@H]4CC[C@@]5(C)[C@H](CC[C@@H]6[C@@H]5C[C@@H](O)[C@]5(C)[C@@H](C7=CC(=O)OC7)CC[C@]65O)C4)O[C@@H]3C)O[C@@H]2C)C[C@H](O)[C@@H]1O`: the outcome was inactive. For `O=C(Nc1ccc([N+](=O)[O-])cc1)Nc1ccc([N+](=O)[O-])cc1` (tested in a mixture with another compound) the value was “inactive”; for `CC1(C)C(=O)N(Cl)C(=O)N1Br`, “inactive”. `C=CCCC(=O)/C=C/C1C(C)=CCCC1(C)C` (stereo not given): the call was inactive. The same measure for `C=COCCOCCOC=C`: “inactive”. The same measure for `C/C=C(\C)C(=O)OCCc1ccccc1`: “inactive”; for `OC[C@H]1O[C@@H](Oc2ccc(O)cc2)[C@H](O)[C@@H](O)[C@@H]1O`: “inactive”; for `Cc1cc(S(=O)(=O)O)ccc1N=Nc1c(O)ccc2ccccc12`: “inactive”.

As for `COc1cccc(OC)c1O`, the result was inactive. For `OCc1ccc(Cl)cc1Cl` the value was “inactive”; for `O=CCc1ccccc1`, “inactive”. Consider `CCCCC(CC)C(=O)OC(C)C` (stereo not given), for which the outcome was inactive. The same measure for `C1CCCCC1`: “inactive”.

Turning to `C=Cc1ccncc1`, the compound was classed as inactive. With `Nc1ccc(NCCO)c([N+](=O)[O-])c1`, the compound was called inactive. For `Cc1cc(CCC(=O)OCCOCCOCCOC(=O)CCc2cc(C)c(O)c(C(C)(C)C)c2)cc(C(C)(C)C)c1O` the value was “inactive”; for `OCc1cccc(Oc2ccccc2)c1`, “inactive”. For `CN(C)c1ccncc1` the value was “inactive”; for `C#CC(C)(O)CC(C)C` (stereo not given), “inactive”; for `CCN(CCN)c1cccc(C)c1`, “inactive”. For `O=C(O)c1ccc(O)cc1` the value was “inactive”; for `CCOCCOCCOCC`, “inactive”; for `c1ccc(CN(Cc2ccccc2)Cc2ccccc2)cc1`, “inactive”. In the case of `O=[N+]([O-])c1ccc(O)cc1C(F)(F)F`, the compound was classed as inactive. Regarding `CC(CN=Cc1ccccc1O)N=Cc1ccccc1O` (stereo not given), the result was inactive.

As to `COC(CC(C)CCCC(C)(C)O)OC` (stereo not given), the compound was called inactive. The same measure for `COC(C)(C)CC(C)=O`: “inactive”. For `COc1cc(Cl)c(OC)cc1N` the value was “inactive”. For `C=C(C)[C@@H]1CC=C(C)C(=O)C1` the value was “inactive”.

In the case of `Cc1ncc([N+](=O)[O-])n1CCO`, the compound was classed as inactive. For `CC1=NN(c2ccc(S(=O)(=O)O)cc2)C(=O)C1` the value was “inactive”; for `COc1ccccc1N=Nc1c(S(=O)(=O)O)cc2cc(S(=O)(=O)O)cc(NC(C)=O)c2c1O`, “inactive”; for `NC1CCCCC1N` (stereo not given), “inactive”. For `CCc1ncc(C)[nH]1` the value was “inactive”. The same measure for `C#CC(C)N(C)C(=O)Nc1ccc(Cl)cc1` (stereo not given): “inactive”; for `C=C(C)C(=O)OCCOC1CC2CC1C1C=CCC21` (stereo not given): “inactive”. As for `CCCCCCC(CO)CCCC` (stereo not given), the compound was called inactive. Take `O=C(Nc1ccc2c(c1)Cc1ccccc1-2)C(F)(F)F`: the compound was classed as inactive. As to `CS(=O)(=O)c1ccc(Cl)cc1`, the outcome was inactive.
